The entries come from a sample that favours hits as a whole.
SF1 inhibitor: blocks the human nuclear receptor SF-1. AID 525. 65,000 tested, 0.55% active. inhibition, % at 10 µM. Q13285. CHO-K1 Gal4-SF-1 LBD luciferase reporter;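 active means inhibition above the mean inhibition of all tested compounds plus 3 SD, cut at about 48% in these data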;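 further: 0% = SF-1 transfected cells with DMSO and 100% = mock-transfected cells lacking SF-1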
Target sequence (Q13285 whole entry, looked up, the tested form may be a part): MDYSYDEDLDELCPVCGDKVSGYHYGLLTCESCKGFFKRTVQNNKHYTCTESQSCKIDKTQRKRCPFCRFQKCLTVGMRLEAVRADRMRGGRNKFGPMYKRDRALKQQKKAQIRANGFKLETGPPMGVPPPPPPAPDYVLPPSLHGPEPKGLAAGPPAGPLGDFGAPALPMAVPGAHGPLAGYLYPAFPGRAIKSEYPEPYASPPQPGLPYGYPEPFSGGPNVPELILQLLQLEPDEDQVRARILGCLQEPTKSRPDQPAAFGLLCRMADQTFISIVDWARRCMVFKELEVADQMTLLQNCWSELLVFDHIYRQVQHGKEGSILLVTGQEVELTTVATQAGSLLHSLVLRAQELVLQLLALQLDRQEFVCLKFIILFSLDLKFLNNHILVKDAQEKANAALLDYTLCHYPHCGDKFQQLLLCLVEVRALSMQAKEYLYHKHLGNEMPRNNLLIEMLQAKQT
Active calls of the source: *.

SMILES | SF1 inhibitor
CCC(C)NC(=O)CCNS(=O)(=O)c1ccc(Br)cc1 (stereo not drawn) | 1
Cc1cc(C)n2nc(SCC3COc4ccccc4O3)nc2n1 (stereo not drawn) | -55
COC(=O)c1ccc(Oc2cc(C)nc(-n3nc(C)cc3C)n2)cc1 | 51*
CCC1Oc2ccccc2N(CC(=O)Nc2ccccc2OC)C1=O (stereo not drawn) | -3
CCOC(=O)CSc1nc2ccccc2c(=O)n1NC(=O)c1ccccc1 | -56
CC(=O)Oc1c(S(=O)(=O)c2ccc(C)cc2)c(C)nn1-c1ccccc1 | -10
CC1CC(C)CN(C(=O)CSc2nnc(-c3ccc(Cl)s3)o2)C1 (stereo not drawn) | 5
COc1ccc(NC(=O)c2cc(-c3cccs3)on2)cc1OC | 5
Cc1nc2ccc(NC(=O)Cc3cccs3)cc2s1 | -80
Cc1ccc(S(=O)(=O)N2CCN(C(=O)CN3CCN(C)CC3)C2)cc1 | 7
CCCc1[nH]nc2c1C1(C(=O)N(CC)c3ccccc31)C(C#N)=C(N)O2 (stereo not drawn) | 12
COCCn1c(C)cc(C(=O)COC(=O)c2ccc3ncsc3c2)c1C | -52
C=CCn1c2ccccc2c2nnc(SCCCn3c(=O)[nH]c4ccccc43)nc21 | 6
Nc1nnnn1/N=C/C(Br)=C/c1ccccc1 | 96*
Cc1ccc(S(=O)(=O)Nc2cccc3ncccc23)s1 | 91*
CC(C)Oc1ccc(/C(O)=C2/C(=O)C(=O)N(CCN(C)C)C2c2ccco2)cc1 (stereo not drawn) | -28
c1csc(CNc2ncnc3sccc23)c1 | 51*
CCOc1cc(C(=O)CSc2nnc(CNc3ccc(Cl)cc3)o2)ccc1NC(=O)CC | 56*
COc1ccc(-c2cc(C(=O)OC3CCOC3=O)c3ccccc3n2)cc1OC (stereo not drawn) | -6
CCOC(=O)COc1nc(Nc2ccccc2C)nc(N(C)C)n1 | -7
Cc1cc(NC(=O)c2ccc3c(c2)OCCO3)no1 | 51*
Cc1cc(NC(=O)c2cc(-c3ccccn3)nc3ccccc23)no1 | 7
CCCCN(CC)Cc1ccc(CNC(=O)Nc2ccc(OC)cc2OC)o1 | -7
O=c1c2ccccc2nnn1CSc1ccc2c(c1)OCCO2 | -77
O=C(/C=C\Nc1ccc2c(c1)OCO2)c1ccccn1 | 83*
SMILES | SF1 inhibitor
c1ccc(-c2cn3nc(-c4ccccc4)sc3n2)cc1 | 51*
Cc1nnc(NC(=O)NCN2C(=O)C3C4C=CC(C4)C3C2=O)s1 (stereo not drawn) | 7
CCCn1c(C)cc(C(=O)CN2C(=O)c3ccccc3C2=O)c1C | -65
CCCOc1ccc(-c2nnc(-c3ccco3)o2)cc1 | 64*
O=C(NCCN1CCCC1)c1ccc2c(=O)n(CCc3ccccc3)c(=O)[nH]c2c1 | 3
CCN(c1ccccc1)c1ncnc2c1cnn2-c1ccccc1 | -59
Cc1cnc(C(=O)Nc2nnc(C(C)C)s2)cn1 | -68
Cc1ccc2cccc(OC(=O)c3ccc4c(c3)OCCO4)c2n1 | -12
COc1ccc(CNc2ccc3c(c2)nc(C)n3C)cc1 | -79
Cc1ccsc1C(=O)OCC(=O)Nc1sccc1C(N)=O | -74
COc1ccc2c(c1)c(C(=O)CNc1nc(C)cs1)c(C)n2C | 6
CC(=O)c1c(C)[nH]c(C(=O)Nc2ccc3c(c2)OCCO3)c1C | -61
CCOc1ccc(S(=O)(=O)N(CC(=O)O)c2ccc(C)cc2)cc1 | -17
O=C(CCC1(C(=O)O)CCC(=O)NC1)NCc1ccccc1 (stereo not drawn) | -20
COc1ccc(Cl)cc1-n1c(=S)sc2c(=O)[nH]c(SCC(=O)NCC3CCCO3)nc21 (stereo not drawn) | 5
COC(=O)c1sc(NC(=O)CSc2nnnn2-c2ccc(C)cc2C)nc1C | 22
CCC(=O)Nc1cccc(-c2nc3ccccc3c(=O)o2)c1 | 22
COc1ccc(-n2c(Cc3cccn3C)nnc2SCC(=O)Nc2cccc(OC)c2)cc1 | -10
O=C(Nc1ccc(Br)cn1)c1ccc2nccnc2c1 | -69
COc1ccc(C(c2sc3nc(C)nn3c2O)N2CCC3(CC2)OCCO3)cc1 (stereo not drawn) | -4
FC(F)(F)c1cnc(Nc2ccc(N3CCOCC3)cc2)c(Cl)c1 | 4
CCCC(=O)Nc1cccc(C(=O)Nc2nccs2)c1 | -22
CCCCNC1C(CC)C(CCC)C(C#N)(C#N)C1(C#N)C#N (stereo not drawn) | 22
COc1cc(C2Nc3cccc4cccc(c34)N2)cc(OC)c1OC(C)=O | 82*
CC(=O)Nc1ccc(C(=O)Nc2ccc(S(=O)(=O)N3CCCC3)cc2)cc1 | 11
SMILES | SF1 inhibitor
COCCCNC(=O)c1ccc(NS(C)(=O)=O)cc1 | 2
COc1ccc(S(=O)(=O)N2CCCC2C(=O)Nc2ccc(O)cc2)cc1 (stereo not drawn) | 1
O=C(Nc1ccc2c(c1)OCCO2)c1c(F)cccc1F | -56
CC(C)(C)n1ncc2c(=O)n(CC(=O)NCc3ccccc3Cl)cnc21 | -74
Oc1c(CN2CCCCC2)cc(COCc2ccccc2)c2cccnc12 | 89*
Cc1cc(C(=O)CSc2nncs2)c(C)n1-c1ccc2c(c1)OCO2 | -69
Cc1ccc(-c2nc(Nc3ccccc3)n[nH]2)cc1 | -64
Cc1ccc(S(=O)(=O)c2nc(-c3ccco3)oc2SCC(=O)NCC2CCCO2)cc1 (stereo not drawn) | -8
CC(=O)N1CCc2cc3nc(C)cc(C)c3cc21 | 0

High-throughput results (PubChem BioAssay)
